Screens: PubChem, National Center for Advancing Translational Sciences (NCATS)
Hits are enriched below; roughly 4.6% of the tested compounds scored in any of these assays.
TRHR enhancer: allosterically enhances the human TRH receptor | TRHR cells, fluo-8 calcium fluorescence, EC20 TRH enhancement | enhancement, % at 2 µM | actives 0.66% (n = 360,000) | AID 493056; in the data active means enhancement above about 30%
Target sequence (P34981 whole entry, looked up): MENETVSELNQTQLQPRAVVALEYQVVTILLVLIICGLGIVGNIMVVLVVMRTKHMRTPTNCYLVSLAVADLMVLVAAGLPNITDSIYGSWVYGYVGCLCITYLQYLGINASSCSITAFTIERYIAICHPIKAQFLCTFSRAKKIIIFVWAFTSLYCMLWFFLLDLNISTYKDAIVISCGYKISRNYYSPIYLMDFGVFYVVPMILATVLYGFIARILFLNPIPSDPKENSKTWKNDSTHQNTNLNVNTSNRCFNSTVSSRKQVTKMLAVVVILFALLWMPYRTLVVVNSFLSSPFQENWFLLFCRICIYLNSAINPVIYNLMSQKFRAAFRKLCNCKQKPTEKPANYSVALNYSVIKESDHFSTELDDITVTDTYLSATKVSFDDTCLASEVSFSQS
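Enhancer read-out: after compound pinning and an initial kinetic agonist-mode read, an EC20 of TRH (10 nM final) was injected and fluo-8 calcium signal (Ex 480/Em 530) followed at 1 s/cycle for 100 cycles in TRHR-expressing cells.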
D1 antag: blocks dopamine activation of the human D1 receptor; activity change, negative = inhibition, % at 10 µM; HEK293 TREx D1 cells, calcium flux, dopamine EC80; stronger effect = lower value; P21728; actives 3.2% (n = 360,000); in the data active means activity change below about -30%
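Cells carrying a force-coupled, tetracycline-inducible human D1 receptor report calcium flux. Each well gets a 10 s baseline, compound with 180 s monitoring, then an EC80 dopamine stimulus with a second 180 s kinetic read.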
D1 potentiator: human D1 dopamine receptor positive modulation | P21728 | HEK293 TREx D1 cells, calcium flux, dopamine EC20 potentiation | potentiation, % at 10 µM | actives 0.036% (n = 360,000) | AID 504651; in the data active means potentiation above about 30%
TRHR ag: agonists of human TRH receptor; activation, % at 2 µM; actives 0.18% (n = 360,000); P34981; TRHR cells, calcium flux fluo-8, FDSS agonist mode; AID 493084
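Steps: seed TRHR cells overnight; add fluo-8 no-wash Ca dye, RT 30 min–1.5 h; record 10 s baseline; pin-transfer compounds; monitor fluorescence 1 cycle/s for the agonist window. Calcium increases flag candidate agonists.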
D1 ag: human D1 receptor agonism; P21728; HEK293 T-REx D1 cells, calcium flux, agonist mode; activation, % at 2 µM; actives 1% (n = 360,000); AID 504660
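Inducible HEK293 T-REx D1 cells, force-coupled to calcium signalling, were plated at 4000 cells/well with tetracycline and held overnight at 30 C. After no-wash calcium dye loading, compound-evoked calcium rise over 180 s flagged agonists.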
Large screens that a line does not name were inactive; ! = a repeat was not active. Unless noted, no stated cut-off is given here; in the data, active means activation above about 30%; inactive means the rest.

COc1ccc(N(Cc2ccccc2)C(=O)CSc2nnc(Cn3nnc4ccccc43)o2)cc1	none
CCOC(=O)CC(=O)CSc1nc2c(sc(=S)n2-c2ccccc2)c(=O)[nH]1	none
O=C(NCCc1ccccc1)/C(=C\c1ccc([N+](=O)[O-])cc1)NC(=O)c1ccco1	D1 antag -38.1
Cc1cc(C)nc(NS(=O)(=O)c2ccc(NC(=O)COc3ccc(Cl)cc3C)cc2)n1	D1 antag -49
CCc1ccc(NC(=O)c2nc3nc(C)cc(C(F)F)n3n2)cc1	none
CCOC(=O)c1cc(S(=O)(=O)NCC2CCN(Cc3cccc(C)c3)CC2)cn1C	none
CCC(O)(CCN1CCCCC1)c1ccccc1 (stereo unspecified)	none
O=C(Nc1ccc(C(F)(F)F)cc1)C1CCN(c2cnccn2)CC1	D1 antag -56!
Cc1c(/C=N/n2cnnc2)c2ccccc2n1CCOc1ccc(Cl)cc1	none
COc1ccc2c(=O)c(Oc3ccc(C(=O)O)cc3)c(C(F)(F)F)oc2c1	D1 antag -30
COc1ccc(S(=O)(=O)N2CCNCC2)cc1OC	none
COc1cc(/C=C/C(=O)NCc2cccnc2)cc(OC)c1OC	none
CCn1c(CNC(=O)c2ccc(OC)cc2)nnc1SCC(=O)Nc1ccc(F)cc1	none
COc1ccccc1NC(=O)c1c(-c2ccc(C)cc2)nnc2ccccc12	none
COc1cccc(C(=O)Nc2ccccc2C(=O)OCc2cc(=O)n3c(C)csc3n2)c1	none
COc1ccc(NC(=O)NC2CCCc3ccccc32)cc1 (stereo unspecified)	D1 antag -43
CCCCN(CC)CCNC(=O)CCn1cnc2onc(-c3ccc(F)cc3)c2c1=O	D1 ag 32
N#C/C(=C(\O)c1cc(Cl)sc1Cl)c1nc2ccccc2[nH]1	D1 ag 35
N#CNC(=Nc1cccc(F)c1)SCc1ccccc1F	D1 antag -40
O=C(Nc1ccon1)c1cc(-c2ccccc2)nc2ccccc12	D1 antag -32.2
O=[N+]([O-])c1ccc(N2CCN(C(=S)Nc3cccc(F)c3)CC2)cc1	D1 antag -38
COc1ccc(-c2nnnn2C)cc1S(=O)(=O)NCc1ccccc1	D1 antag -55
Cc1ccccc1Nc1cc(C(=O)NC2CCC(C)CC2)c2ccccc2n1 (stereo unspecified)	none
Cn1cnc(S(=O)(=O)N2CCC(C(=O)NCc3ccc(Cl)cc3)CC2)c1	none
CCOc1ccc(NS(=O)(=O)c2ccc(C(=O)NCC3(N(C)C)CCCCC3)cc2)cc1	none
Cc1ccc(Cl)cc1N1CCN(C(=O)CCS(=O)(=O)c2ccc3c(c2)oc(=O)n3C)CC1	none
CCCOc1ccc(CNC(=O)CN2C(=O)c3cccnc3Oc3ccc(C)cc32)cc1	none
CCOc1cccc(CN2CCCC(N3CCN(c4cccc(Cl)c4)CC3)C2)c1O (stereo unspecified)	none
CCN1CCOC(=O)C1CC(=O)Nc1cc(Cl)ccc1OC (stereo unspecified)	none
OCCN1CCN(C2Cc3cc(Cl)ccc3Sc3ccc(Cl)cc32)CC1 (stereo unspecified) (tested in a mixture with another compound)	D1 antag -86
Cc1cc(C)cc(OCC(=O)NNC(=O)c2ccccn2)c1	D1 antag -38
CCc1ccc(NS(=O)(=O)c2ccc(OC)c3ncccc23)cc1	D1 antag -31
COC(=O)c1c(C)sc(-c2c(-c3cccc(Cl)c3)[nH]c3c2c(=O)[nH]c(=O)n3C)c1O	TRHR ag 36, D1 ag 62
CCN(CC)CCCNC(=O)Cn1cnc2ccc(S(=O)(=O)N3CCC(C)CC3)cc2c1=O	D1 antag -39
Fc1cccc(Cl)c1CNCCSc1nnnn1-c1ccccc1	none
CCOc1ccc(NS(=O)(=O)c2c(C)nc3sccn3c2=O)cc1	D1 antag -34
Cc1ccc(S(=O)(=O)N2CCOCC2)cc1NC(=O)COC(=O)CCn1c(C)csc1=O	none
O=C(CSc1nc2ccccc2s1)NCC1CCCO1 (stereo unspecified)	D1 antag -33
CCc1ccc(OCC(=O)Nc2ccc3c(c2)c2ccccc2n3CC)c(Br)c1	TRHR enhancer 34
COc1cccc(CNC(=O)CCn2c(=O)c3cccn3c3ccc(F)cc32)c1OC	none
Cc1ccc(S(=O)(=O)N(CC(=O)Nc2c(C)cccc2C)c2cccc(Cl)c2)cc1	D1 antag -85
C/C(N)=C(/C#N)C(=O)CSc1nnnn1-c1ccccc1	none
CCn1cc(C2N3CC4(C)CN2CC(C)(C3)C4=O)c2ccccc21 (stereo unspecified)	D1 antag -76 (no result: D1 potentiator)
CC(NCC(O)c1ccc([N+](=O)[O-])cc1)C12CC3CC(CC(C3)C1)C2 (stereo unspecified)	D1 ag 49
Cc1ccc(/C=C2\Oc3c(ccc(O)c3CN3CCN(C)CC3)C2=O)cc1	D1 ag 40
